This is part of a sample that, as a whole, favours compounds with a hit. Of some 83,000 tested, about 20% had one in any assay.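 Values shown are percent growth following 48 h exposure of cells in 96-well plates to a single concentration of compound; below 10 was considered active.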 Values without a mark were called inactive. Active and inactive are the calls of the source.
Experiments:
Assay in all cases: NCI-60 one-dose screen, 48 h (100 = growth as untreated, 0 = no growth, -100 = all killed)
Settings in all cases: 10 µM unless noted
[1] = test system: NCI-H23 lung
[2] = test system: NCI-H226 lung
[3] = test system: NCI-H322M lung
[4] = test system: HOP-62 NSCLC
[5] = test system: NCI-H460 lung
[6] = test system: HOP-92 NSCLC
[7] = test system: NCI-H522 lung
[8] = test system: A549/ATCC NSCLC
[9] = test system: 786-0 renal
[10] = test system: COLO 205 colon
[11] = test system: DU-145 prostate
[12] = test system: K-562 leukemia
[13] = test system: MALME-3M melanoma
[14] = test system: MDA-MB-231 breast
[15] = test system: RXF 393 renal
[16] = test system: SF-268 CNS
[17] = test system: SF-295 CNS
[18] = test system: SF-539 CNS
[19] = test system: UACC-257 melanoma
[20] = test system: M14 melanoma

Structure (SMILES)	growth [1]	growth [2]	growth [3]	growth [4]	growth [5]	growth [6]	growth [7]	growth [8]	growth [9]	growth [10]	growth [11]	growth [12]	growth [13]	growth [14]	growth [15]	growth [16]	growth [17]	growth [18]	growth [19]	growth [20]
C=CCn1c(SCC(=O)Nc2ccc(/C(C)=N\O)cc2)nnc1-c1cc(-c2ccc(OC)cc2)nc2ccccc12	33.7%	41.2%	31.9%	38.5%	27.8%	45.9%	18.7%	20.1%	32.8%	19.2%	60.6%	19.1%	66.4%	33.7%	42.2%	51.5%	19.8%	20.2%	44.1%	36.3%
CCCC(=O)Oc1ccc(/C(=C(\C)c2ccc(Cl)cc2)c2ccc(OCCN(CC)CC)cc2)cc1	-33.4% (active)	68.4%	24.1%	-57.1% (active)	-83.9% (active)	-13.1% (active)	-55% (active)	-51% (active)	-89.6% (active)	-84% (active)	-22.9% (active)	-19.6% (active)	-77.5% (active)	-40.9% (active)	-79.5% (active)	-9.12% (active)	-75.9% (active)	-77.9% (active)	-62.2% (active)	-71.8% (active)
S=c1ssnc1-c1ccccn1	44.5%	61.4%	66.5%	47.7%	6.05% (active)	-4.36% (active)	-29.3% (active)	57.7%	18.1%	43%	41.6%	-35.5% (active)	52%	44.3%	-0.23% (active)	24.9%	40.4%	14.5%	93.3%	24.5%
COc1ccc(Cl)cc1NC(=O)c1cc2c([nH]1)-c1nc(N)sc1CCC2	86.4%	95.6%	87.1%	102%	109%	132%	64.3%	69.6%	99.7%	121%	101%	74.7%	101%	105%	114%	98.2%	106%	99.4%	91%	97.6%
O=C(Nc1ccc(-n2cc(-c3ccncc3)c(-c3ccc(O)c(Cl)c3)n2)cc1)Nc1ccc(Cl)c(C(F)(F)F)c1	16.2%	50.2%	27.3%	28.3%	-1.85% (active)	-22.9% (active)	9.38% (active)	16.7%	-31.5% (active)	41.3%	29.5%	17.1%	13.3%	-39.7% (active)	-74.4% (active)	18.4%	-10.3% (active)	13.7%	47.5%	7.1% (active)
CCc1c(C)c2cc(-n3c(-c4ccc(OC)cc4)csc3=N)c(O)c(C)c2oc1=O	26.7%	56%	54.5%	30.4%	11.1%	33.5%	-46.5% (active)	26.3%	21.5%	12.6%	17.7%	5.33% (active)	15.3%	13.4%	27.8%	16.5%	20.8%	-0.811% (active)	60.8%	9.77% (active)
Cc1c(NC(=O)c2sc3nc4c(cc3c2N)CN(Cc2ccccc2)CC4)cccc1C(F)(F)F	72.7%	65.7%	73.1%	35.9%	18.7%	77.1%	10.4%	53.7%	84.4%	21.6%	54.9%	8.08% (active)	63.8%	73.8%	67.2%	65.6%	41.5%	65%	52.2%	31.2%
CO[C@H]1/C=C/C=C/C=C/C[C@H](OC(=O)[C@@H](C)NC(=O)C2CCCCC2)[C@H](C)[C@@H](O)/C(C)=C\CCC2=CC(=O)C=C(NC(=O)C1)C2=O	-14.1% (active)	-15% (active)	-2.45% (active)	-35.6% (active)	1.23% (active)	-10.7% (active)	-29.9% (active)	-5.23% (active)	-5.57% (active)	-26.6% (active)	-13.8% (active)	3.3% (active)	-7.99% (active)	5.38% (active)	-40.2% (active)	-7.66% (active)	-33.5% (active)	-49.3% (active)	-18.9% (active)	-40.3% (active)
Nc1nc(-c2cc3c(cc2Cl)NC(=O)/C3=C/c2ccccc2)cs1	56.5%	71.8%	70.1%	78.6%	56.8%	81.2%	27.5%	61.5%	83.9%	81.3%	51.6%	3.89% (active)	97.1%	37.3%	63.3%	52.1%	70%	81.5%	80.1%	60.6%
COc1ccc(Cl)cc1NC(=O)c1cc2c(n1C)-c1nc(NC(=O)C(C)(C)C)sc1CC2	87.8%	89.6%	91.3%	76.4%	98.1%	67.9%	69%	77.2%	94.7%	97.7%	98.6%	92.2%	106%	91.9%	97.5%	95.5%	87.8%	98.9%	90.9%	88.2%
NC(=NCCCOc1ccc(F)cc1)Nc1ccc(Cl)c(Cl)c1	67.9%	76.2%	69.3%	78.7%	74.3%	16.5%	67.6%	82.5%	67.6%	-57.7% (active)	80.2%	12.6%	98.1%	44%	68.6%	54.9%	76.6%	79.1%	77.2%	63.6%
Nn1c(SCC(=O)Nc2cc(Cl)c(Cl)cc2Cl)nnc1-c1cc(F)c(Cl)cc1Cl	103%	138%	105%	91.3%	110%	75.8%	90.9%	106%	98.4%	106%	113%	90.2%	121%	127%	151%	110%	109%	108%	108%	96.7%
CCOC(=O)c1[nH]c(-c2ccc(Cl)cc2)cc1-c1cccnc1	35.1%	68.4%	59.4%	10.5%	7.36% (active)	17%	-1.79% (active)	30.7%	24.5%	-15.5% (active)	19%	6.33% (active)	72.7%	40.3%	-2.78% (active)	46.6%	10.9%	-24.8% (active)	86.3%	14.3%
Cc1[nH]c2ccc(F)cc2c1CCNC(=O)C1CCN(C(=O)c2ccc(-c3ccccc3)cc2)CC1	45.5%	57.3%	87%	64.4%	51%	70.6%	41.6%	39.1%	63.3%	36.7%	68.8%	17.3%	63.6%	62.7%	54.5%	60.4%	37.6%	66.8%	58.1%	40.8%

— PubChem BioAssay (NCI)
